Screening data as filed in PubChem.
Sampled rows, rich in hits. Any-hit rate of the full collection: about 12%.
WT yeast gro inh = growth inhibition of WT yeast, mitochondrial fusion screen. mitochondrial fusion phenotypic screen, WT strain. inhibition, % at 10 µM. hit rate 2.1% among 190,000. AID 1362; in the data active means inhibition above about 58%; tested in S. cerevisiae
Insulin prom up = MIN6 insulin promoter up-regulation | MIN6 insulin promoter-GFP reporter, high-content imaging; stronger effect = higher value | z-score at 5 µM | AID 1625 | hit rate 0.3% among 190,000;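 active means z-score above 3 at 5 µM with at least 500 cells counted in the well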
Lmaj promast = reduces viability of Leishmania major promastigotes | inhibition, % at 10 µM | resazurin fluorescence viability | hit rate 9% among 200,000 | AID 1063; in the data active means inhibition above about 50%;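 further: promastigotes grown with compound for 44 hours at 28 °C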
INS promoter inh = TRM-6 insulin promoter activity inhibition; TRM-6 cells (human fetal islet line), insulin promoter-eGFP reporter, imaging; reporter expression induced with tamoxifen; inhibition, % at 2 µM; hit rate 0.9% among 130,000; AID 1273;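 active means inhibition above the mean plus 3 SD, with well images judged a real hit on visual review, cut at about 60% in these data, passing the limit was not always enough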
KCC2 mod = modulates chloride dependent transport by human KCC2; KCC2 cells, thallium flux FluoZin-2 fluorescence; B-score of Tl+ flux slope (higher = more flux/activation; lower = inhibition) at 10 µM; hit rate 2.2% among 190,000; AID 1456;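 active means thallium flux slope and its plate-corrected score both differing from the plate sample mean at a set confidence after two filtering rounds, in either direction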;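 further: slope of fluorescence scaled to starting intensity during 10 to 20 s after thallium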
ROMK mod = human ROMK K+ channel modulation, primary screen; P48048; Tet-inducible ROMK, thallium flux fluorescence; actives lie on both sides; B-score at 10 µM; hit rate 2% among 130,000;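 active means signal ratio slope over the read window, or its plate-corrected B-score, at least 3 SD from the plate mean, either direction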;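 further: B-score of the F/F0 ratio slope over 7 to 12 s after thallium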
Target sequence (P48048 whole entry, looked up): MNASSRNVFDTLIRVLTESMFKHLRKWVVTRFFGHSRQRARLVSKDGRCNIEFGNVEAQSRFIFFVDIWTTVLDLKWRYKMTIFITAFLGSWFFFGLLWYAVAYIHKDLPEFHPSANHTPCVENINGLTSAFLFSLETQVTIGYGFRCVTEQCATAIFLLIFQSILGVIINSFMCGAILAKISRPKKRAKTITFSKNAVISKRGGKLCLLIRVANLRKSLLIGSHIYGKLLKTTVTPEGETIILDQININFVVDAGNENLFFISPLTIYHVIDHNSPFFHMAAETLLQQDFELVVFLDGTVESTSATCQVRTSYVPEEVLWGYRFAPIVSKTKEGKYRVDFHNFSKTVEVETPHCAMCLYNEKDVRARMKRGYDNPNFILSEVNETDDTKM
Of the large screens only hits and unclear results are named; the others gave an inactive call.

O=C(c1ccccc1)c1ccc2nc[nH]c2c1	INS promoter inh 95 (no result: ROMK mod)
CN1CCN(Cc2ccc(-c3ccc(Cl)cc3)o2)CC1	Lmaj promast 94 (no result: ROMK mod)
Cc1cccc(NC(=O)c2sc3nc4c(c(-c5cccs5)c3c2N)CN(C)CC4)c1	Lmaj promast 56
COC(=O)c1cc(S(=O)(=O)N(C)C2CCCCC2)oc1C	none (no result: WT yeast gro inh, Insulin prom up, Lmaj promast, INS promoter inh, ROMK mod)
CNC(=S)N(CCc1ccc(OC)c(OC)c1)Cc1cc2c(C)cc(C)cc2[nH]c1=O	Lmaj promast 68.6
O=C(Nc1ccon1)C12CC3CC(C1)CC(n1cnc([N+](=O)[O-])n1)(C3)C2	Lmaj promast 62 (no result: INS promoter inh)
Cc1nn(Cc2ccccc2)c(C)c1NC(=O)c1ccc([N+](=O)[O-])cc1[N+](=O)[O-]	Lmaj promast 63 (no result: Insulin prom up)
COc1ccc2cc(CN(CCc3ccccc3)Cc3nnnn3CC3CCCO3)c(=O)[nH]c2c1 (stereo not given)	Lmaj promast 100 (no result: Insulin prom up, KCC2 mod)
CCOC(=O)CN(C#N)c1nc(N(C)C)nc(N(C)C)n1	none
Clc1cccc(Cl)c1CNC1CCCC1	none
Cc1ccc(C(=O)c2c(NC(=O)c3cccnc3)sc3c2CCCC3)cc1	WT yeast gro inh 61.0 (no result: INS promoter inh, ROMK mod)
NC(=O)Nc1ccc(Nc2ccccc2)cc1	none (no result: WT yeast gro inh, Lmaj promast, INS promoter inh, ROMK mod)
CCOC(=O)c1c(NC=O)sc2c1CCC2	none
COC(=O)c1sc(-c2ccccc2)cc1NC(=O)c1ccc(F)cc1	none (no result: INS promoter inh, ROMK mod)
CC(C)c1ccc(OCC(O)CN2CCN(c3ccccc3)CC2)cc1 (stereo not given)	Lmaj promast 86.5, ROMK mod -2.84 (no result: INS promoter inh)
Clc1ccc(CN2C3=NCCCN3c3ccccc32)cc1Cl	Lmaj promast 50.5 (no result: INS promoter inh)
Cc1c(Cl)cccc1NC(=O)c1cc(-c2ccccc2O)n[nH]1	WT yeast gro inh 68
O=C(N/N=C/c1ccc(Cl)s1)c1ccccc1[N+](=O)[O-]	none (no result: WT yeast gro inh, Lmaj promast, INS promoter inh, ROMK mod)
COc1ccc2nc(NC(=O)CN3CCOCC3)sc2c1	none (no result: KCC2 mod)
Cc1ccc(C(=O)N/C(=C/c2cn(-c3ccccc3)nc2-c2ccccc2)C(=O)O)cc1	none (no result: Insulin prom up, INS promoter inh)
Cc1cccc(NC(=S)NC(=O)CC2CC(C)(C)OC2=O)c1 (stereo not given)	none (no result: Insulin prom up)
Cc1nn(C)c(C(=O)Nc2ccc(Cn3cccn3)cc2)c1[N+](=O)[O-]	none (no result: Insulin prom up)
O=C1c2ccc3c4c(ccc(c24)C(=O)N1CCCCO)C(=O)N(CCCCO)C3=O	Lmaj promast 100
CCCn1c(=O)c2ccccc2n2c(SCc3cc(=O)oc4ccc5ccccc5c34)nnc12	Lmaj promast 62 (no result: ROMK mod)
CCN(c1ccccc1)S(=O)(=O)c1ccc(C(=O)NCCCn2ccnc2)cc1	none
CC(=O)Oc1ccc2ccccc2c1C(NC(=O)Cc1ccccc1)c1ccccc1 (stereo not given)	none (no result: KCC2 mod, ROMK mod)
Cc1ccc(OCCCN(C)C)c(Br)c1	Lmaj promast 60.0 (no result: ROMK mod)
COc1ccc(S(=O)(=O)N(C)CC(=O)N2CCOCC2)cc1Cl	none
COCCNC(=O)CN(C(=O)CCC(=O)Nc1ccccn1)c1ccccc1F	none
CC(C)N1CCN(Cc2ccc(OCc3ccccc3)cc2)CC1CCO (stereo not given)	none (no result: Insulin prom up, INS promoter inh)
CCCC(C(=O)NCc1ccco1)N(C(=O)CNS(=O)(=O)c1ccc(Cl)cc1)C1CCCC1 (stereo not given)	Lmaj promast 66.8 (no result: ROMK mod)
CCOC(=O)c1sc(NC(=O)c2ccc(Br)o2)cc1C	none (no result: INS promoter inh, KCC2 mod, ROMK mod)
COc1ccc2c(CC(=O)Nc3ccccc3OC)coc2c1	none (no result: INS promoter inh)
Cc1ccc(CN2CCN(CC(=O)N=Nc3c(O)[nH]c4ccccc34)CC2)cc1	Lmaj promast 100 (no result: INS promoter inh)
C=CCOc1ccc(/C(O)=C2\C(=O)C(=O)N(CCCOC)C2c2ccc(O)c(OC)c2)cc1 (stereo not given)	none (no result: KCC2 mod, ROMK mod)
N#CCCn1nc(-c2ccc(Cl)cc2)cc1Nc1ccccc1NC(=O)C(F)(F)F	none (no result: INS promoter inh, ROMK mod)
Cc1cc(C)n(-c2nc(Nc3ccccc3C)nc(-n3nc(C)cc3C)n2)n1	none (no result: ROMK mod)
CCCS(=O)(=O)N1CCN(CC2CC=CCC2)CC1 (stereo not given)	Lmaj promast 76.2 (no result: ROMK mod)
CCc1ccc(OCc2n[nH]c(=S)n2C(C)CCCC(C)C)cc1 (stereo not given)	WT yeast gro inh 60 (no result: INS promoter inh)
COCCOC(=O)C1=C(N)OC2=C(C(=O)CCC2)C1c1cccnc1 (stereo not given)	none
